Here are results for five compounds from PubChem BioAssay AID504920 (Johns Hopkins Ion Channel Center, 2011).

Unmarked numbers belong to inactive results.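 Rule for the calls: active = peak hERG channel inhibition above 30% at some tested dose, together with a fitted dose response curve; inactive = no hERG inhibition at any dose, or no curve.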

Chain of Voltage-gated inwardly rectifying potassium channel KCNH2 (Homo sapiens) (Q12809 whole entry, looked up): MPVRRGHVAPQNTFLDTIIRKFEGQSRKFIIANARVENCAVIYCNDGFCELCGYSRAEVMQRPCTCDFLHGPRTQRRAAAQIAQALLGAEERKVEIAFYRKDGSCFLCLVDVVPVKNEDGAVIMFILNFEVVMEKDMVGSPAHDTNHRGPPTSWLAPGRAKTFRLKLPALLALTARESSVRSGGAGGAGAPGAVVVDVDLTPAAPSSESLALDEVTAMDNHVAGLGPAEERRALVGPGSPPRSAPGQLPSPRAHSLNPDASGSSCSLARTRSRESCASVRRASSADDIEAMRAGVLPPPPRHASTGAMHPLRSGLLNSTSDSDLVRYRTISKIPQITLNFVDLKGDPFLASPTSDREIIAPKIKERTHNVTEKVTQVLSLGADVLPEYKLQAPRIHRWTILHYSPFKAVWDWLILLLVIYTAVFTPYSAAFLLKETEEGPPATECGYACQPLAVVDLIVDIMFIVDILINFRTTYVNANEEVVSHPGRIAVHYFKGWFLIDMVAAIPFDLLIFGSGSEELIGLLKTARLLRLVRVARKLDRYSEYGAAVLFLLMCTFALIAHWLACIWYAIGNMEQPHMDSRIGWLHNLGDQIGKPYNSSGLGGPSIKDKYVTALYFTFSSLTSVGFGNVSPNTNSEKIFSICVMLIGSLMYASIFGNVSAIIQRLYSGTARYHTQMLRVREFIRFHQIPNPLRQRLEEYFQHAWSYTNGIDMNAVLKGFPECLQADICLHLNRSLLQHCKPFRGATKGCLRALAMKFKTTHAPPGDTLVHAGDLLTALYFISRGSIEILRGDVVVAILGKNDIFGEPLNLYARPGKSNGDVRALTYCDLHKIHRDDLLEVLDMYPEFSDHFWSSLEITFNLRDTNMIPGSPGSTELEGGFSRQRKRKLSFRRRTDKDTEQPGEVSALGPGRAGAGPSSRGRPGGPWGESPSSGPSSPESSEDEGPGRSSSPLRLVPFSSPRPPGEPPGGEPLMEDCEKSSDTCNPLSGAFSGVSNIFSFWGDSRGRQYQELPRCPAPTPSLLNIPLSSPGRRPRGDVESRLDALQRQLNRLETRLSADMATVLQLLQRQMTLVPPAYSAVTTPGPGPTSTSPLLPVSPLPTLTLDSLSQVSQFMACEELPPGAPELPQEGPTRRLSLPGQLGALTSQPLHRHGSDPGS

The assay addresses Voltage-gated inwardly rectifying potassium channel KCNH2 (Homo sapiens) (UniProt Q12809). Description: KCNH2 potassium channel blockade – FluxOR Tl flux, hERG-expressing cells, selectivity assay for KCNK9 inhibitor project, SAR follow-up (AID 504920). To be noted: FluxOR thallium flux fluorescence; series mostly up to 30 µM; fluorescence ratio, lower = inhibition: at the top concentration. On the technique in general: The hERG channel carries a current that helps repolarise heart muscle cells.
On to `Cc1cccc(C(=O)Nc2cccc(C(=O)Nc3ccccc3)c2)c1`, for which the “fluorescence ratio, lower = inhibition” value was 0.362.

With `Cc1cccc(C(=O)Nc2ccccc2C(=O)Nc2ccccc2)c1`, the “fluorescence ratio, lower = inhibition” value is 0.274.

For `Cc1cccc(C(=O)Nc2ccc(C(=O)Nc3ccccc3)cc2)c1`, the “fluorescence ratio, lower = inhibition” value is 0.47.

In the case of `Cc1cccc(NC(=O)c2cccc(NC(=O)c3ccccc3)c2)c1`, the “fluorescence ratio, lower = inhibition” value was 0.4.

Turning to `Cc1cccc(NC(=O)c2ccccc2NC(=O)c2ccccc2)c1`, the “fluorescence ratio, lower = inhibition” value was 0.494.
